Data as given in PubChem BioAssay (NCI).
The panel holds about 79,000 compounds, 15% with a hit somewhere; the sample as a whole holds those more often. Values without a mark were called inactive. The source made the active and inactive calls. Rule as the data show it: active = growth inhibition above about 70%; inactive = the rest.

Assay: NCI Yeast Anticancer Drug Screen. Data for the mgt1 strain (AID 153)
Conditions: S. cerevisiae mgt1 mutant growth inhibition, hits give high values
Protocol: Growth inhibition of yeast strains with defined genetic alterations is measured as a screen for potential anti-cancer activity. Selected strains with alterations in DNA damage repair or cell cycle control were exposed to compounds and growth inhibition was measured relative to vehicle treated controls. The strain used in this assay is mgt1

SMILES | growth inhibition (at 1.2 µM) [%] | growth inhibition (at 3.7 µM) [%] | growth inhibition (at 11.0 µM) [%] | growth inhibition (at 33.0 µM) | growth inhibition (at 100.0 µM)
O=P(NC1CCCCC1)(OCc1ccccc1)OCc1ccccc1 | -1 | 0 | 4 | 4% | 7%
COc1ccc2[nH]cc([C@@H]3C4CCC(C4)[C@H]3NCc3cccc(CN[C@H]4C5CCC(C5)[C@@H]4c4c[nH]c5ccc(OC)cc45)c3)c2c1 | -36 | -47 | -38 | 42% | 98% (active)
CC[N+](CC)(CC)c1ccccc1 | 1 | 1 | -6 | 8% | -8%
CN(C)CCNC(=O)c1cccc2c1Oc1c(cccc1[N+](=O)[O-])O2 | 9 | 17 | 16 | 30% | 60%
CC(=O)Nc1ccc2c(c1)-c1ccccc1C2=O | -5 | -4 | -5 | 1% | 76% (active)
COc1ccc2c(c1)n([O-])c1ccccc1[n+]2=O | -1 | 2 | 9 | 33% | 88% (active)
CCCCCCOC(=O)NCCOC(=O)Nc1ccccc1 | -1 | 1 | 3 | 22% | 4%
Brc1ccccc1-c1ncc(-c2ccccc2)o1 | 15 | 27 | 33 | 73% (active) | 78% (active)
